PubChem BioAssay AID2501 (Southern Research Specialized Biocontainment Screening …, 2010)
Out of some 2,200 compounds screened, about 1,200 (55%) were called active. The set was probably picked from earlier hits. The list shows a part of the results. Unmarked numbers belong to inactive results. Cut-off not given; nearly all actives show IC50 up to about 92 µM.

experiment: counter assay for TAg ATPase ADP read-out – biochemical, ADP-Hunter, fluorescence, counter-screen (AID 2501); details: series mostly up to 100 µM; inhibition: at the top concentration;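 further: purified T antigen ATPase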;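 on inhibition: 0% = enzyme with vehicle and 100% = reference inhibitor wells; higher means more inhibition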

Q: With `COc1ccc(S(=O)(=O)Nc2ccc(O)c3ccccc23)cc1` as the molecule, how does the “inhibition” value read?
A: The value was 15.9%.

Q: Which “inhibition” value does the source give for `COc1ccc(N2CCN(c3cc(=O)n(Cc4ccc(F)cc4)c(=O)[nH]3)CC2)cc1` here?
A: Its value is 12%.

Q: Which “inhibition” value does the source give for `CCOC(=O)c1cnc(Nc2nc3ccccc3o2)nc1CSC(=S)N1CCCCC1` here?
A: Its value is -19.6%.

Q: For `COc1cc(/C=N/N2C(=O)CSC2=S)cc(Br)c1O`, which IC50 is on record?
A: The IC50 was 13.3 µM (active).

Q: Which “inhibition” value does the source give for `Cc1cc2c(N)cccc2nn1` here?
A: Its value is 13.3%.

Q: With `Cc1cccc(C(=O)NCC(=O)OCC(=O)c2ccc(Cl)s2)c1` as the molecule, how does the “inhibition” value read?
A: The value was -37%.

Q: With `COc1cc(/C=N/Nc2nc(=O)[nH]nc2C)ccc1O` as the molecule, how does the IC50 read?
A: The IC50 was 6.46 µM (active).

Q: Which IC50 does the source give for `O=C1NN(c2ccccc2)C(=O)/C1=C/c1ccc(-c2ccc(Cl)c(C(=O)O)c2)o1` here?
A: Its IC50 is 13.7 µM (active).

Q: For `CCOC(=O)Cn1c(=O)oc2cc(S(=O)(=O)NCCC(C)C)ccc21`, which “inhibition” value is on record?
A: Its value is 17.2%.

Q: With `O=C(O)C(c1ccccc1)N1C(=O)/C(=C\c2ccc(O)c(O)c2)SC1=S` (stereo not drawn) as the molecule, how does the IC50 read?
A: Its IC50 is 8.33 µM (active).

Q: Which IC50 does the source give for `Cc1cccc(N=Nc2c(C)[nH]n(-c3ccccc3)c2=O)c1` here?
A: The IC50 was “inactive”.

Q: Which IC50 does the source give for `O=C(Nc1ccc(O)cc1)C1CC=CCC1` (stereo not drawn) here?
A: Its IC50 is 6.87 µM (active).

Q: For `CCOc1ccc(NC(=O)c2nnn(CC(=O)Nc3ccccc3OC)c2N)cc1`, which “inhibition” value is on record?
A: Its value is 23.9%.

Q: Which IC50 does the source give for `Cc1ccc(Nc2nc(-c3ccc(O)c(O)c3)cs2)nc1` here?
A: The IC50 was 8.68 µM (active).

Q: With `Cc1nn(-c2cccc(Cl)c2)c2nc(-c3ccco3)cc(C(=O)O)c12` as the molecule, how does the “inhibition” value read?
A: The value was -1.99%.

Q: For `O=C(Nc1ccc(O)cc1)/C(=C\c1ccncc1)NC(=O)c1ccccc1`, which IC50 is on record?
A: Its IC50 is 10.7 µM (active).

Q: With `CCN(CC)c1ccc(NC(=O)c2cnn(CC)c2)cc1` as the molecule, how does the IC50 read?
A: The IC50 was 4.27 µM (active).

Q: Which IC50 does the source give for `COc1ccc(NC2CCCN(C(=O)CSc3ccccc3)C2)cc1` (stereo not drawn) here?
A: Its IC50 is 4.76 µM (active).

Q: Which IC50 does the source give for `CCN(CC)c1ccc(NC(=O)c2ccco2)cc1` here?
A: The IC50 was 4.57 µM (active).

Q: For `COc1cc(C#CC#CCN2CCCCC2)ccc1O`, which IC50 is on record?
A: The IC50 was 5.76 µM (active).

Q: For `O=S1(=O)N=C(Nc2ccc(O)cc2)c2ccccc21`, which IC50 is on record?
A: The IC50 was 3.57 µM (active).

Q: With `Oc1ccc2ccccc2c1N=Nc1ccccc1F` as the molecule, how does the IC50 read?
A: Its IC50 is 7.8 µM (active).

Q: With `O=C(NC(=S)Nc1cccc(S(=O)(=O)NC2=NCCC2)c1)c1cc(-c2ccco2)nc2ccccc12` as the molecule, how does the “inhibition” value read?
A: Its value is 9.2%.

Q: With `NC(=O)N/N=C/c1ccc(N2CCOCC2)s1` as the molecule, how does the IC50 read?
A: Its IC50 is 10.7 µM (active).

Q: With `CCOC(=O)c1c(NC(C)=O)sc2c(O)c(Br)cc(Br)c12` as the molecule, how does the IC50 read?
A: Its IC50 is 28.4 µM (active).

Q: For `CCOc1ccc(C(=O)CSCC(=O)O)cc1`, which “inhibition” value is on record?
A: Its value is 4.18%.

Q: Which “inhibition” value does the source give for `O=C(/C=C/c1ccco1)Nc1cccc(C(=O)Nc2ccccc2C(=O)O)c1` here?
A: Its value is -24.9%.

Q: With `O=[N+]([O-])c1cc(Cc2ccccc2)cc(C=Nc2ccc(N3CCOCC3)cc2)c1O` as the molecule, how does the IC50 read?
A: Its IC50 is 3.16 µM (active).

Q: Which “inhibition” value does the source give for `CN1CCc2cccc3c2C1Cc1ccc(O)c(O)c1-3` (stereo not drawn) here?
A: Its value is -64.7%.

Q: With `COc1cccc(C(=O)N(Cc2cc3cc(C)ccc3[nH]c2=O)C(C)C)c1` as the molecule, how does the “inhibition” value read?
A: The value was -6.8%.

Q: For `C=CCOc1c(CNc2ccc3[nH]c(=O)[nH]c3c2)cccc1OC`, which IC50 is on record?
A: The IC50 was 3.28 µM (active).

Q: Which IC50 does the source give for `Nc1nc2ccc(O)cc2s1` here?
A: Its IC50 is 2.36 µM (active).

Q: For `COc1cc(OC)cc(C(=O)NCC(=O)N2CCN(c3ccc(O)cc3)CC2)c1`, which IC50 is on record?
A: The IC50 was 8.71 µM (active).

Q: With `CCOc1cc(/C=C2\C(=N)N3N=C(S(=O)(=O)CC)SC3=NC2=O)ccc1OC(=O)c1ccco1` as the molecule, how does the “inhibition” value read?
A: Its value is 8.45% [at 6.25 µM].

Q: Which IC50 does the source give for `O=C(C[n+]1ccccc1)N/N=C/c1ccc(O)cc1` here?
A: Its IC50 is 3.04 µM (active).

Q: For `CCNc1nc(NCC)nc(N/N=C/c2ccc(O)c(OC)c2)n1`, which IC50 is on record?
A: The IC50 was 5.21 µM (active).

Q: Which IC50 does the source give for `COc1cc(/C=N/NS(=O)(=O)c2ccc(C)c([N+](=O)[O-])c2)ccc1O` here?
A: The IC50 was 8.36 µM (active).

Q: Which “inhibition” value does the source give for `CCCSC1=N/C(=C\C=C\c2ccco2)C(=O)S1` here?
A: Its value is 13.2%.

Q: Which “inhibition” value does the source give for `O=C(O)/C=C/C(=O)c1ccc2c(c1)CCc1ccccc1-2` here?
A: Its value is 22.5%.

Q: With `Oc1ccc(N2CCN(C(c3ccncc3)c3nnnn3C3CCCC3)CC2)cc1` (stereo not drawn) as the molecule, how does the IC50 read?
A: Its IC50 is 3.39 µM (active).

Q: Which “inhibition” value does the source give for `O=[N+]([O-])c1c(Nc2cccc(O)c2)cc(Cl)c2nonc12` here?
A: The value was -22%.

Q: Which “inhibition” value does the source give for `CN1CCC(=C(c2ccccc2)c2ccc(Br)cc2)CC1` here?
A: The value was 26.6%.

Q: Which “inhibition” value does the source give for `CCn1c(Cc2ccccc2)nnc1SCC(=O)Nc1ccc(N2CCOCC2)c(Cl)c1` here?
A: Its value is -5.22%.

Q: For `Cc1ccc(N=c2oc3cc(O)ccc3cc2C(N)=O)cc1`, which IC50 is on record?
A: The IC50 was 17.1 µM (active).

Q: With `COc1cc(/C=N/NC(=O)Cn2nnc3ccccc32)ccc1O` as the molecule, how does the IC50 read?
A: Its IC50 is 2.86 µM (active).

Q: With `CN(C)c1ccc(N=c2sc3ccccc3n2C)cc1` as the molecule, how does the IC50 read?
A: The IC50 was 7.65 µM (active).

Q: Which IC50 does the source give for `COc1ccc(-c2c(-c3ccc(O)cc3O)n[nH]c2C)cc1OC` here?
A: Its IC50 is 13.2 µM (active).

Q: With `Cc1ccccc1OCC(=O)NCC(=O)OCC(=O)c1ccc([N+](=O)[O-])cc1` as the molecule, how does the “inhibition” value read?
A: The value was 5.49%.

Q: Which “inhibition” value does the source give for `COc1ccccc1NC(=O)COc1ccc(/C=N/n2cnnc2)cc1OC` here?
A: Its value is 24.4%.

Q: With `CCOc1ccc(/C=N/NC(=O)CSc2ccccn2)cc1O` as the molecule, how does the IC50 read?
A: Its IC50 is 2.66 µM (active).

Q: For `O=C(O)c1ccc(Nc2cc(Cl)c3nonc3c2[N+](=O)[O-])cc1`, which “inhibition” value is on record?
A: The value was -10.8%.

Q: With `O=C(COC(=O)C1CC1)c1c[nH]c2ccccc12` as the molecule, how does the “inhibition” value read?
A: Its value is -3.45%.

Q: For `OCCNc1nc(Nc2ccc(O)cc2)nc2ccccc12`, which IC50 is on record?
A: Its IC50 is 2.57 µM (active).
